Compound activity: PubChem BioAssay, The Scripps Research Institute Molecular Screening Center
Most compounds without a hit are left out; they make up all but 4.1% or so of the library.
DAX1 inh-1: DAX1 (NR0B1) inhibitors on StAR promoter, primary screen, cell-based, luminescence, SF-1 (NR5A1), full-length DAX-1; inhibition, % at 6.8 µM; HEK293T StAR-luciferase reporter, SF-1/DAX-1 repression relief; 370,000 compounds, 1.1% hits;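 active = inhibition above the mean over all tested compounds plus 3 SD, cut at about 3.6% in these data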;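 also: 0% = DAX-1 cells with DMSO and 100% = cells lacking DAX-1 with DMSO; higher inhibition means more luminescence from relief of DAX-1 repression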
ssDAF12 agonist: S. stercoralis DAF-12 nuclear receptor activators, primary screen, cell-based, luminescence, HEK293, GRIP1 co-expression, lit1-tk-luc | 370,000 compounds, 1% hits | AID 652126, 2013 | HEK293 ssDAF-12/GRIP1 lit1-tk-luc reporter; % of 3 µM dafachronic acid response | activation, % at 6.8 µM | Nuclear hormone receptor DAF-12 (Strongyloides stercoralis);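 active = activation above the mean over all tested compounds plus 3 SD, cut at about 0.9% in these data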;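 also: 0% = DMSO-only wells and 100% = 3 µM delta7-dafachronic acid wells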
hgDAF-12 ag: H. glycines DAF-12 receptor agonists, primary screen, cell-based, luminescence, HEK293, GAL4 fusion, UAS-luciferase; Nuclear hormone receptor DAF-12 (Heterodera glycines), GAL4 fusion; HEK293 GAL4-hgDAF12 UAS-luciferase reporter, agonist luminescence; normalized to butyrate control; activation, % at 6.8 µM; 370,000 compounds, 1.8% hits; AID 687014, 2013;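 active = activation above a cutoff set at the mean of all screened compounds plus 3 SD, cut at about 10% in these data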;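 also: 0% = DMSO wells and 100% = sodium butyrate wells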
DAX1 inh-2: DAX1 (NR0B1) inhibitors, primary screen, cell-based, HEK293, Gal4-DAX1, luciferase luminescence; HEK293 Gal4-DAX1 luciferase reporter; inhibition, % at 6.75 µM; Nuclear receptor subfamily 0 group B member 1 (Homo sapiens), P51843; 340,000 compounds, 0.99% hits;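 active = inhibition above the mean over all tested compounds plus 3 SD, cut at about 4.2% in these data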;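 also: 0% = DAX1-transfected cells with DMSO and 100% = empty-vector control cells with DMSO; inhibition shows as a rise in luminescence from relieved DAX1 repression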
hcDAF-12 act: H. contortus DAF-12 nuclear receptor activators, primary screen, cell-based, luminescence, HEK293, lit1-tk-luc reporter; HEK293 hcDAF-12 lit1-tk-luc reporter; 0% DMSO, 100% Δ7-dafachronic acid; activation, % at 6.8 µM; 370,000 compounds, 1.4% hits;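 active = activation above the mean of all tested compounds plus 3 SD, cut at about 5.5% in these data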;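 also: 100% = response to 3 µM Δ7-dafachronic acid high control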
hgDAF12 conf: H. glycines DAF-12 receptor agonists, confirmation, cell-based, luminescence, HEK293, GAL4-LBD fusion; HEK293 GAL4-hgDAF12 luciferase reporter, agonist mode; percent of butyrate response; shares compounds with hgDAF-12 ag; 3,300 compounds, 80% hits; activation, % at 6.8 µM;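 active = mean activation over triplicate wells above the hit cutoff derived from the earlier primary screen, cut at about 11% in these data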;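 also: 0% = DMSO low control and 100% = 2 mM sodium butyrate high control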
LXRb DAF12 ctr: LXR agonists, Gal4 luciferase reporter, confirmation, counter-screen for hgDAF-12 agonist project, cell-based, luminescence, HEK293, H. glycines campaign; shares compounds with hgDAF-12 ag; 24 h; 3,300 tested, under 10 active; activation, % at 6.8 µM;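 active = mean activation of the triplicate above a set limit carried over from the primary screen, none filed active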
Target sequence (P55055 whole entry, looked up, the tested form may be a part): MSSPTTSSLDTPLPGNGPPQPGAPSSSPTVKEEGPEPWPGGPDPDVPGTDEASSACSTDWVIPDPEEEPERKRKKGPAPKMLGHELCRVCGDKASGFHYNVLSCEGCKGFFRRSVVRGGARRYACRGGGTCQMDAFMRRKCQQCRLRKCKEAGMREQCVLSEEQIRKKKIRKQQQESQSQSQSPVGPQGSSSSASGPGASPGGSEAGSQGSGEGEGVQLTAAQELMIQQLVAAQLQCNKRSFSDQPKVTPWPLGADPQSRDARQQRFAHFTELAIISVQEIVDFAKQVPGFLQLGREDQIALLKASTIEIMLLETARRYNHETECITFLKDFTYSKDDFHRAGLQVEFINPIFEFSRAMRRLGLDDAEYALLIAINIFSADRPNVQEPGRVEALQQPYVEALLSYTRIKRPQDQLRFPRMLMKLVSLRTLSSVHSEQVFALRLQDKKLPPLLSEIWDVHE
* hit, by the source's call; . = no result given.

SMILES	DAX1 inh-1	ssDAF12 agonist	hgDAF-12 ag	DAX1 inh-2	hcDAF-12 act	hgDAF12 conf	LXRb DAF12 ctr
COc1ccccc1OCCCC(=O)Nc1nccs1	4.5*	0	14*	3	2	11*	0
CN(C(=O)/C=C/c1ccccc1)C1CCCCC1	1	-1	14*	.	5	17*	1
Nc1ccc(-c2nc3ccc([N+](=O)[O-])cc3[nH]2)cc1	4.3*	0	16*	2	2	15*	1
CCOc1cc(NC(=S)NCCOC)c(OCC)cc1NC(=O)c1cccs1	0	-1	-3	.	-2	.	.
COCCNC(=O)c1cc(-c2cccs2)on1	1	0	37*	4	1	28*	0
O=C(NC(Cc1c[nH]c2ccccc12)C(=O)N/N=C/c1cccc2ccccc12)c1cccs1 (stereo unspecified)	-1	-1	0	0	-2	.	.
O=C(Nc1ccc(N2CCCCC2)cc1)C(Cl)c1ccccc1 (stereo unspecified)	1	0	19*	3	5	9	0
CC(=O)N1CCC(=NNc2nc3ccccc3[nH]2)CC1	1	1	16*	.	4	6	0
O=C(Nc1cnc2ccccc2c1)C1COc2ccccc2O1 (stereo unspecified)	2	0	14*	2	3	8	1
COC(=O)N1CCC2CC1c1c(Cl)cccc12 (stereo unspecified)	0	-1	1	.	-2	.	.
N/C(=N\OC(=O)c1ccc2ccccc2c1)c1ccccn1	0	-2	-11	-5	-2	.	.
CC(C)(C)NC(=S)NCCc1ccccc1	3	1	14*	3	5	11*	0
O=C(Nc1ncc(Cc2cccc(Cl)c2)s1)c1cccs1	1	-1	7	1	2	.	.
CCCN(CCC)CC(O)Cn1cc(/C=C/C(=O)c2ccccc2)c2ccccc21 (stereo unspecified)	0	-1	1	2	2	.	.
O=C(NCCc1ccccc1)c1noc2c1CCc1ccccc1-2	0	-1	3	1	-1	.	.
O=c1nc(N/N=C/c2c[nH]c3ccccc23)cn[nH]1	3	1	17*	-1	4	13*	1
Cc1nn(Cc2c(F)c(F)c(F)c(F)c2F)c(C)c1NC(=O)c1cccc(COc2ccccc2Cl)c1	1	0	20*	-3	4	9	0
O=C(NC1CC(=O)N(c2ccc3c(c2)OCCO3)C1)N1CCCCC1 (stereo unspecified)	-1	-1	2	-1	-1	.	.
CN(C)c1ccc(C(=O)NCC2CCN(C(=O)C(=O)c3cccs3)CC2)cc1	-1	-1	-1	.	-1	.	.
O=C(c1ccccc1)N1N=C(c2cccs2)CC1c1ccccc1O (stereo unspecified)	0	-1	-1	3	2	.	.
Cc1ccc2nc(-c3ccccc3)cc(C(=O)NCC3CCCO3)c2c1 (stereo unspecified)	0	-1	2	.	0	.	.
COc1ccc(-c2nc(SCc3ccccc3)n(C(=O)c3ccco3)n2)cc1	0	-1	3	1	-1	.	.
O=c1c2c(nc3cc(-c4cccc(F)c4)[nH]n13)CCC2	3	0	20*	1	4	17*	1
CN1CCN(/C=N/c2sc3c(c2C#N)CCCCC3)CC1	1	1	19*	6.8*	6.4*	19*	1
O=C(NNC(=O)c1cc(-c2ccncc2)nc2ccccc12)c1ccccc1F	2	-1	4	2	4	.	.
SMILES	DAX1 inh-1	ssDAF12 agonist	hgDAF-12 ag	DAX1 inh-2	hcDAF-12 act	hgDAF12 conf	LXRb DAF12 ctr
CC1Cc2ccccc2N1Cc1cc(=O)c(OCC(=O)NCCc2ccccc2)co1 (stereo unspecified)	-3	-1	-1	-1	0	.	.
S=C(NNC(=S)Nc1ccc(Cl)cc1)NNc1ccccc1	0	0	9	2	1	.	.
CSc1nc(-c2ccc(Cl)cc2)nc(N)c1C#N	0	0	0	.	4	.	.
N/C(=N\C(=S)Nc1ccccc1)c1ccccc1	2	0	16*	4.7*	6.0*	17*	1
COc1ccc(S[C@]2(C(=O)N3CCN(C(C)=O)CC3)CC(=O)N(C(=O)c3ccccc3)[C@@H]2c2ccc(OC)cc2)cc1	-2	0	4	.	4	.	.
CCOc1cc(/C=N/NC(=O)N/N=C/c2ccc(O)c(OCC)c2)ccc1O	-1	1.1*	14*	.	5	16*	1
FC(F)(F)c1ccccc1NC(=S)OCCN1CCCC12CCC(c1ccccc1)CC2 (stereo unspecified)	.	-1	1	.	-3	.	.
Cc1ccc(-c2nc(Nc3cccc(C)c3)sc2CC(=O)O)cc1	4	0	17*	1	3	5	0
CCc1ccc(-c2cn3c(n2)SCC3)cc1	4.0*	0	16*	1	2	14*	1
CCN(CC)C(=O)CSc1nnc(-c2ccccc2)o1	2	-1	18*	1	2	12*	0
O=C(CSc1ccc(F)cc1)Nc1ccc(Br)cc1	0	-1	16*	2	1	12*	0
COc1ccccc1C(=O)N/N=C1/NC(=O)CC(C(=O)Nc2ccccc2)S1 (stereo unspecified)	0	-1	0	1	3	.	.
COc1ccc(-c2cc(C(=O)N3CCCC3)no2)cc1	2	0	14*	-2	5	10	1
O=C(CSCC(=O)Nc1cccc2ccccc12)Nc1cccc2ccccc12	0	0	-2	-1	1	.	.
O=C(NCc1cccs1)c1cc(-c2ccccc2)on1	3	0	16*	3	3	14*	0
Cc1cccc(C)c1NC(=O)[C@H]1CC(=O)O[C@@H]1c1ccccc1	-1	-1	-1	.	0	.	.
COc1ccccc1CC(=O)NC1CCCCCC1	0	-2	13*	0	-1	1	0
c1ccc(CNc2ncnc3c2cnn3-c2ccccc2)cc1	1	-2	7	0	-1	.	.
CCc1ccc(C(=O)Nc2cc(C)ccc2F)s1	1	0	16*	1	4	7	0
N/C(=N\OC(=O)COc1ccc(Br)cc1Cl)c1ccncc1	4.0*	0	14*	2	6.3*	16*	1
CC(C)(C)C(=O)c1cnc(Nc2ccccc2Cl)s1	2	0	13*	4	4	16*	1
